Experimental data: PubChem BioAssay (NCI)
Compounds without any hit were thinned out: in the full panel of roughly 79,000, 15% have a hit. No stated cut-off is given here; in the data, active means growth inhibition above about 70%; inactive means the rest. Where a SMILES comes first, the peptide text is derived from it. The star is where a group is joined. Boc = CC(C)(C)OC(=O)*

Tests used:
[1] = NCI Yeast Anticancer Drug Screen. Data for the rad50 strain (AID 155);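 further: 0% = growth of vehicle-only cultures of the same strain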; settings: S. cerevisiae rad50 strain growth inhibition; at 50.0 µM; stronger effect = higher value
Summary of the method: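 Relative growth inhibition (compound vs vehicle) was measured in yeast with a defined repair-gene alteration.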

[2] = NCI Yeast Anticancer Drug Screen. Data for the mec2-1 strain (AID 157); settings: S. cerevisiae mec2-1 strain, at 50.0 µM, stronger effect = higher value
Summary of the method: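 Growth inhibition is read against vehicle-treated controls after compound exposure of the mec2-1 yeast strain, which is defective in DNA damage repair or cell cycle control.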

[3] = NCI Yeast Anticancer Drug Screen. Data for the sgs1 mgt1 strain (AID 161);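 further: 0% = growth of cultures given vehicle only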; settings: S. cerevisiae sgs1 mgt1 strain, at 50.0 µM, stronger effect = higher value
Summary of the method: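 Yeast cells carrying a defined DNA-repair defect were exposed to test compounds. Growth inhibition was measured relative to vehicle-treated controls.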

[4] = NCI Yeast Anticancer Drug Screen. Data for the cln2 rad14 strain (AID 165);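 further: 0% = growth equal to vehicle treated cultures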; settings: S. cerevisiae cln2 rad14 strain, at 50.0 µM, stronger effect = higher value
Summary of the method: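 Growth inhibition, relative to vehicle-treated controls, is the read-out. The test organism is a yeast strain with defined genetic alterations, cln2 rad14.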

[5] = NCI Yeast Anticancer Drug Screen. Data for the bub3 strain (AID 167); settings: S. cerevisiae bub3 mutant strain, at 50.0 µM, stronger effect = higher value
Summary of the method: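 Screening used yeast with an engineered genetic alteration affecting cell cycle control. Compound-exposed cultures were compared with vehicle cultures, and reduced growth was taken as inhibition.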

[6] = NCI Yeast Anticancer Drug Screen. Data for the mlh1 rad18 strain (AID 175); settings: S. cerevisiae mlh1 rad18 strain growth inhibition; at 50.0 µM; stronger effect = higher value
Summary of the method: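 Cells of a genetically altered yeast strain, deficient in DNA damage repair, were treated with compound. Their growth was then compared with that of vehicle-treated cultures to give inhibition.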

Measured: growth inhibition

O=[N+]([O-])c1ccccc1Oc1ccccc1
inactive: [1] 33.6% | [2] -8.65% | [3] 5.65% | [4] 14.2% | [5] -14.7% | [6] 8%

COc1cc(C(C#N)NNc2nc(C)cc(=O)[nH]2)cc(OC)c1OC (configuration not stated)
inactive: [1] -25.6% | [2] -2.75% | [3] -31.1% | [4] -5.35% | [5] -23.9% | [6] -12.9%

COc1ccc(/C=N\S(=O)(=O)c2ccc(OC)cc2)cc1
inactive: [1] 16.3% | [2] 13.7% | [3] 15.1% | [4] 8.8% | [5] 2.2% | [6] 0.5%

CCN(CC)CC(=O)Nc1c(C(N)=O)nnn1Cc1cc(Cl)c(C(=O)c2ccc(Cl)cc2)c(Cl)c1
inactive: [1] 41.8% | [2] -14.5% | [3] 5.15% | [4] 7.95% | [5] 15.9% | [6] -36.1%

Cc1nc2ccccc2nc1N1CCCC1
inactive: [1] -6.2% | [2] -29.1% | [3] -26.9% | [4] -25.2% | [5] -47.8% | [6] 0.55%

CCOC(=O)/C=C(\C)NC
inactive: [1] -27.5% | [2] -46.9% | [3] -30.9% | [4] -2.75% | [5] -47% | [6] 5.95%

C1=C(c2ccccc2)N(c2ccccc2)N=C(c2ccccc2)C1
inactive: [1] 0.85% | [2] -19.7% | [3] 6% | [4] -10.4% | [5] -1.65% | [6] 18.6%

COc1ccc(C2OC3=C(Nc4ccc([N+](=O)[O-])cc4N3)C2=O)cc1 (configuration not stated)
inactive: [1] -7.25% | [2] -19.3% | [3] -16.8% | [4] -5.35% | [5] -37.9% | [6] -5.8%

CCS(=O)CCO (configuration not stated)
inactive: [1] -22.7% | [2] -20.4% | [3] -15.8% | [4] -21.8% | [5] 10.8% | [6] -14.2%

CC1OC2(CC(OCc3ccccc3)C1OCc1ccccc1)OCCO2 (configuration not stated)
inactive: [1] -10.9% | [2] -3.85% | [3] -8.7% | [4] -4.8% | [5] 21.6% | [6] -31.9%

CC(=O)OC1CCC2(C)C(=CCC3C2CCC2(C)C(/C(C)=N/NC(N)=S)=CCC32)C1 (configuration not stated)
inactive: [1] 58.8% | [2] 55.4% | [3] 67.6% | [4] 49.6% | [5] 37.7% | [6] 54.1%

C=CCC1C(=O)NN=C1C (configuration not stated)
inactive: [1] 5.05% | [2] -12.1% | [3] -10.7% | [4] -22.5% | [5] -5.5% | [6] 2.45%

COc1cccc(/C=N/[N-]C(N)=O)c1[O-].[OH3+].[Pd+2]
inactive: [1] 7.65% | [2] 8.2% | [3] 15.9% | [4] 7.4% | [5] 18.9% | [6] 21.6%

N#C/C(=C\c1ccccc1Cl)C(=O)c1ccccc1
inactive: [1] 11.4% | [2] 11.8% | [3] -5.9% | [4] 9.9% | [5] 18.9% | [6] 32.4%

CCC1C(OC)=CC2(CC)CC1(OC)OC2=O (configuration not stated)
inactive: [1] -4.75% | [2] -0.3% | [3] -1.2% | [4] -2.45% | [5] 7.45% | [6] -3.35%

NC(=O)[N+](=CC(=S)Nc1ccccc1Cl)C(N)=O
inactive: [1] -43.3% | [2] -43.5% | [3] -36.7% | [4] -15.8% | [5] -33.4% | [6] 34.6%

O=C(O)CS(=O)(=O)c1nc2ccccc2[nH]1
inactive: [1] -27.3% | [2] 20.6% | [3] -7.75% | [4] -57.6% | [5] 10.8% | [6] -14.8%

O=C(NCc1ccccc1)Nc1cccc2c(NC(=O)NCc3ccccc3)cccc12
inactive: [1] -32.3% | [2] -31.2% | [3] -26.9% | [4] -8.15% | [5] -27.5% | [6] -7.95%

COc1cc(NS(=O)(=O)c2ccc(C)cc2)c2c(c1N)C(=O)c1ccccc1C2=O
inactive: [1] -3.4% | [2] -8.15% | [3] -4.1% | [4] 5.35% | [5] 5.55% | [6] -1.05%

O=C(/C=C\c1ccccc1)C(C(=O)/C=C/c1ccccc1)C(=O)c1ccccc1 (configuration not stated)
inactive: [1] -1.5% | [2] -3.05% | [3] 3.15% | [4] 14.9% | [5] -1.25% | [6] 32.8%

COc1ccc2cc3n(cc-2c1=O)CCc1cc2c(cc1-3)OCO2
inactive: [1] -8.65% | [2] -3.1% | [3] 5.65% | [4] -14.4% | [5] -6.65% | [6] 1.45%

CC(OC(C)C(N)=O)C(N)=O (configuration not stated)
inactive: [1] -0.05% | [2] 0.55% | [3] -5.8% | [4] -3.05% | [5] 4.9% | [6] -1.15%

CC(Oc1ccc(OCC2CCCCC2)cc1)C(=O)OCC(=O)c1ccc(-c2ccccc2)cc1 (configuration not stated)
inactive: [1] -9.75% | [2] -7.4% | [3] -19.1% | [4] -3.15% | [5] -7.7% | [6] -11.3%

C1COC(C2=NCCO2)=N1
inactive: [1] -12.5% | [2] 2.6% | [3] -14.1% | [4] -42% | [5] 6.1% | [6] -0.4%

Clc1ccc(C2=CSC3=NCCN23)cc1
inactive: [1] 3.45% | [2] -1.4% | [3] -9.55% | [4] -97.3% | [5] 16.4% | [6] 1.25%

COc1ccc(N=C2C(=Nc3ccc(OC)cc3)N(c3ccc(OC)cc3)C(=S)N2C)cc1
inactive: [1] 19% | [2] -7.1% | [3] -39% | [4] -12% | [5] -7.65% | [6] 13.5%

COC(=O)/C=C/C(=O)OC
inactive: [1] 9.75% | [2] 14.4% | [3] 19.4% | [4] 9.3% | [5] 9.45% | [6] 6.6%

COC1C(/C=[N+](\C)[O-])OC2OC(C)(C)OC21 (configuration not stated)
inactive: [1] 10.2% | [2] -9.5% | [3] -12.8% | [4] -26.1% | [5] 17.6% | [6] 12.8%

O=c1[nH]nc(-c2ccccc2)n1/N=C\c1ccccc1
inactive: [1] -33.1% | [2] -10.3% | [3] -15.6% | [4] -26.1% | [5] 6.15% | [6] -26%

CCc1cccc(OC(=O)CCl)c1
inactive: [1] 3.1% | [2] 7.5% | [3] -1.65% | [4] -24.4% | [5] -17.8% | [6] -5.1%

O=[N+]([O-])c1ccccc1SSc1ccccc1[N+](=O)[O-]
inactive: [1] -20.4% | [2] -15.6% | [3] -36.5% | [4] -1.85% | [5] -46.4% | [6] -18.6%

CCCCCC(N)C(=O)O (configuration not stated)
inactive: [1] 1.7% | [2] 6% | [3] -14.5% | [4] -22.1% | [5] -2.35% | [6] -17.9%

NC(=O)NC(CCl)NC(N)=O
inactive: [1] 6.6% | [2] -5.8% | [3] -2.05% | [4] 13.1% | [5] -3.55% | [6] -12.3%

CSc1nc2c(c(=O)[nH]1)N=C(c1ccccc1)CC(c1ccccc1)N2 (configuration not stated)
inactive: [1] 7.45% | [2] 14.7% | [3] 17.8% | [4] -0.55% | [5] 22.6% | [6] -5.85%

c1cc(CCc2ccncc2)ccn1
inactive: [1] 21.9% | [2] -16.1% | [3] 2.5% | [4] 3.6% | [5] 1.3% | [6] 22.4%

C=CC1(C(=O)O)CCC(C(C)(C)C)CC1 (configuration not stated)
inactive: [1] 42.9% | [2] 42% | [3] 31.6% | [4] 36.1% | [5] 21.6% | [6] 13.3%

COc1ccccc1NC(=O)Cc1nc(=O)[nH]c(=O)[nH]1
inactive: [1] -13.3% | [2] -37.7% | [3] 3.5% | [4] -0.35% | [5] -4.95% | [6] -9.55%

COP(=O)(OC)C(Cc1cn(C(C)=O)c2ccccc12)C(=O)O (configuration not stated)
inactive: [1] -53.3% | [2] -69.5% | [3] -56.8% | [4] -25.1% | [5] -27.4% | [6] -37.5%

O=C(/C(=C/c1ccccc1)N1CCOCC1)c1cccc2ccccc12
inactive: [1] 18.9% | [2] -2.15% | [3] 17.1% | [4] 14.7% | [5] 21.4% | [6] 19.9%

CC(C)C(NC(=O)OC(C)(C)C)C(=O)N1CCCC1C(=O)O (stereo not drawn) (Boc-Val-Pro-OH; configuration not given here)
inactive: [1] 11.8% | [2] -1.5% | [3] 18% | [4] 3.3% | [5] 2.3% | [6] 5.65%

CCC(c1ccc(C(C)=O)c(O)c1)C(CC)c1ccc(C(C)=O)c(O)c1 (configuration not stated)
inactive: [1] 9.65% | [2] 9.75% | [3] 22.6% | [4] 8.7% | [5] 2.8% | [6] 30.4%

Cc1ccc2c(c1)-c1cc(C)ccc1C2
inactive: [1] 29.1% | [2] 19.9% | [3] 16.4% | [4] 15% | [5] 29.4% | [6] -1.35%
